Experimental data taken from PubChem BioAssay (NCATS).
Inconclusive results are not listed. Values without a mark were called inactive. Active and inactive are the calls of the source. The call rests on the fitted dose curve; in most records, active means well fitted cell-killing curve with a large enough effect; inconclusive means small, poorly fitted or top-dose-only effect, or effect the other way; inactive means no such curve, though single readings can be large or run the other way.

test: Viability qHTS for spleen associated tyrosine kinase inhibitor (SYKi) naive MV4-11 cells (AID 1963823); settings: MV4-11 AML viability, CellTiter-Glo luminescence, 72 h; series mostly up to 45 µM; further: nearly all actives have a fitted effect of over 40% in size
How it was run: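 SYK inhibitor-naive MV4-11 cells, 500 per well, exposed to compounds for 72 hr at 37 C, 5% CO2. Viability read as CellTiter-Glo luminescence after 10 min at room temperature.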
Potency means the concentration at half of the fitted maximal effect.

| SMILES | Potency | viability (% of control) |
| --- | --- | --- |
| CC1C2=CC(=O)OC2(O)CC2C1C(O)CC1C(C)(CO)CCCC21C (configuration not stated) | inactive |  |
| O=C(Nc1ccccc1)N1CCN(c2nc(-c3ccccc3)ns2)CC1 | 14.6 µM (active) |  |
| COc1cc(/C=C/C(=O)O[C@@H]2C[C@@](O)(C(=O)O)C[C@@H](O)[C@@H]2O)ccc1O | inactive |  |
| COC(=O)CC[C@H](NC(=O)[C@H](CC(C)C)NC(=O)OCc1ccccc1)C(=O)N[C@@H](Cc1cnc[nH]1)C(=O)N[C@@H](CC(=O)OC)C(=O)CF |  | 80.3% [at 9.25 µM] |
| CC(=O)CC1CCC(C(C)C(=O)OCC(O)CO)O1 (configuration not stated) | inactive |  |
| CC[C@@]1(O)C(=O)OCc2c1cc1n(c2=O)Cc2c-1nc1ccccc1c2CCNC(C)C | 0.0059 µM (active) |  |
| CC(C)c1cc(C(=O)N2CC[C@@H](NC(=O)C3CC3)C2)n[nH]1 | inactive |  |
| CCC(CC)C(=O)Nc1sc2c(c1C#N)CCC(C(C)(C)CC)C2 (configuration not stated) | 2.06 µM (active) |  |
| CC(C)(C)c1ccc(S(=O)(=O)Nc2ccc(-n3ccnc3)cc2)cc1 | 10.3 µM (active) |  |
| CC1(C(=O)O)CC[C@]2(C(=O)OC3OC(CO)C(O)C(O)C3O)CC[C@]3(C)C(=CCC4[C@@]5(C)CC[C@H](OC6OCC(O)C(O)C6OC6OC(CO)C(O)C(O)C6O)C(C)(C)C5CC[C@]43C)C2C1 (some centres not stated) |  | 68.3% [at 9.25 µM] |
| C=CC1(C)CC2CCC3C(C)(C(=O)O)CCCC3(C)C2=CC1=O (configuration not stated) | inactive |  |
| C=C1CC2[C@@]3(C)C=CC(=O)C(C)(C)C3=C(O)C(=O)[C@@]2(C)C2(C(=O)OC)C(=O)C(C)OC(=O)[C@@]12C (some centres not stated) | 10 µM (active) |  |
